Test results published in ChEMBL document CHEMBL4513146, “CO-ADD screening of Karazin Kharkiv National University (Ukraine) compounds”.
Entries with a potency or affinity are not part of this list.

Tested on: Staphylococcus aureus
Conditions: Concentration 32 ug.mL-1;; ASSAY_TEST Inhibition of Bacterial Growth; detection method Absorption (OD600); MEDIA CAMHB; plate type 384well; NBS; CORNING #3640; time 18 hr

Compound	Inhibition [%]
Cc1cc(C)c(NC(=O)Cn2nc3c(SCc4ccc(Cl)cc4)nccn3c2=O)c(C)c1	3.14
COc1ccc(C(=O)CSc2nnc3c(=O)n(-c4ccc(Br)cc4)ccn23)cc1	17.48
COc1cccc(-n2ccn3c(SCC(=O)Nc4cccc(F)c4)nnc3c2=O)c1	-6.79
CC(C)c1nnc2c(SCC(=O)Nc3ccc(C#N)cc3)nc3ccccc3n12	2.21
Cc1cc(C)c(C(=O)CSc2nnc3c(=O)n(-c4ccc(F)c(F)c4)ccn23)cc1C	17
O=C(Cn1nc2c(N3CCOCC3)nccn2c1=O)Nc1ccc(Cl)cc1F	8.72
CCc1ccc(NC(=O)Cn2nc3c4cc(-c5ccc(Cl)cc5)nn4ccn3c2=O)cc1	10.21
COc1ccc(CNC(=O)Cn2nc3c(SCc4ccc(Cl)cc4)nccn3c2=O)cc1	-6.61
Cc1ccc(NC(=O)CSc2nnc3n(CC4CCCO4)c(=O)c4sccc4n23)cc1F (stereo unspecified)	4.36
Cc1cc(C)c(NC(=O)Cn2nc3c4c5c(sc4ncn3c2=O)CCCC5)c(C)c1	8.81
COc1cccc(-n2ccn3c(SCC(=O)c4c[nH]c5ccc(OC)cc45)nnc3c2=O)c1	11.97
Cc1ccc(-c2cc3c4nnc(CCC(=O)N5CCN(c6ccccc6F)CC5)n4ccn3n2)cc1C	-1.08
CCCc1nnc2c(=O)n(CC(=O)Nc3cccc(C(C)=O)c3)c3ccccc3n12	2.4
Cc1nnc2ccc(S(=O)(=O)N(Cc3ccccc3F)c3cc(F)cc(F)c3)cn12	-3.63
COc1ccc(N(Cc2ccccc2F)S(=O)(=O)c2ccc3nnc(C)n3c2)cc1	8.97
N#Cc1cccc(Cn2nc3ccc(S(=O)(=O)N4CCCCCC4)cn3c2=O)c1	10.44
Cc1nnc2c(=O)n(CC(=O)Nc3ccc(C(C)C)cc3)c3ccccc3n12	18.68
C=Cc1ccc(CSc2nnc3c(=O)n(-c4cccc(OC)c4)ccn23)cc1	15.25
Cc1nnc2ccc(S(=O)(=O)N(Cc3ccccc3F)c3cccc(F)c3)cn12	9.15
CCCn1c(=O)c2sccc2n2c(CCC(=O)NC(C)C34CC5CC(CC(C5)C3)C4)nnc12 (stereo unspecified)	-5.57
COc1ccc(C(C)NC(=O)CCc2nnc3ccc(-c4ccc(C)c(C)c4)nn23)cc1OC (stereo unspecified)	7.27
CCCc1nnc2c(=O)n(CC(=O)Nc3ccc(Cl)c(Cl)c3)c3ccccc3n12	-1.25
Cc1ccc(-c2cc3c4nnc(CCC(=O)N5CCN(c6ccccn6)CC5)n4ccn3n2)cc1C	-0.56
COc1ccc(NC(=O)Cn2nc3c(N4CCOCC4)nccn3c2=O)cc1Cl	10.11
CCc1ccc(N(Cc2ccc(Cl)cc2)S(=O)(=O)c2cccn3c(C)nnc23)cc1	0.63
CCCN(C)c1nccn2c(=O)n(CC(=O)Nc3cccc(Br)c3)nc12	10.78

Tested on: Escherichia coli
Conditions: Concentration 32 ug.mL-1;; ASSAY_TEST Inhibition of Bacterial Growth; detection method Absorption (OD600); MEDIA CAMHB; plate type 384well; NBS; CORNING #3640; time 18 hr

Compound	Inhibition [%]
CSc1cccc(NC(=O)Cn2nc3c(Sc4ccccc4)nccn3c2=O)c1	-10.44
Cc1ccc(NC(=O)Cn2nc3ccc(-c4ccc(C)c(C)c4)nn3c2=O)cc1	-5.02
COc1ccccc1CNC(=O)Cn1nc2c(N3CCCCCC3)nccn2c1=O	-0.92
COc1cc(NC(=O)C(C)Sc2nnc3c(=O)n(-c4ccc(C)c(C)c4)ccn23)cc(OC)c1 (stereo unspecified)	-10.24
CCCCOc1ccc(-c2cc3c4nnc(SCC(=O)Nc5c(C)cccc5CC)n4ccn3n2)cc1	-38.25
COc1cc(NC(=O)Cn2nc3ccc(-c4ccc(C)c(C)c4)nn3c2=O)cc(OC)c1	-5.07
O=C(Cn1nc2c(Oc3ccccc3)nccn2c1=O)Nc1ccc(Br)cc1F	-11.64
O=c1n(Cc2ccccc2F)nc2ccc(S(=O)(=O)N3CCCCCC3)cn12	-8.1
C=Cc1ccc(CSc2nnc3c(=O)n(-c4ccc(F)cc4)ccn23)cc1	-2.33
Cc1cc(C)cc(NC(=O)Cn2nc3n(C)c(=O)c4c(c(-c5ccccc5)cn4C)n3c2=O)c1	1.88
Cc1cc2nn(CC(=O)Nc3ccc(F)cc3C)c(=O)n2c(Nc2ccc(F)cc2)n1	-3.34
COc1ccc(NC(=O)Cn2nc3ccc(-c4ccc(Cl)cc4)nn3c2=O)cc1	-4.11
Cc1nnc2c(S(=O)(=O)N(Cc3cc(F)cc(F)c3)c3cccc(F)c3)cccn12	-6.31
COc1ccc(N(Cc2ccc(OC)c(F)c2)S(=O)(=O)c2ccc3nncn3c2)cc1	-0.06
Cc1cc(C)c(NC(=O)Cn2nc3c(SCc4ccc(Cl)cc4)nccn3c2=O)c(C)c1	0.78
COc1ccc(C(=O)CSc2nnc3c(=O)n(-c4ccc(Br)cc4)ccn23)cc1	2.13
COc1cccc(-n2ccn3c(SCC(=O)Nc4cccc(F)c4)nnc3c2=O)c1	-18.41
CC(C)c1nnc2c(SCC(=O)Nc3ccc(C#N)cc3)nc3ccccc3n12	1.03
Cc1cc(C)c(C(=O)CSc2nnc3c(=O)n(-c4ccc(F)c(F)c4)ccn23)cc1C	-3.21
O=C(Cn1nc2c(N3CCOCC3)nccn2c1=O)Nc1ccc(Cl)cc1F	5.15

Compound	Inhibition [%]
CCc1ccc(NC(=O)Cn2nc3c4cc(-c5ccc(Cl)cc5)nn4ccn3c2=O)cc1	3.59
COc1ccc(CNC(=O)Cn2nc3c(SCc4ccc(Cl)cc4)nccn3c2=O)cc1	-12.31
Cc1ccc(NC(=O)CSc2nnc3n(CC4CCCO4)c(=O)c4sccc4n23)cc1F (stereo unspecified)	-6.16
Cc1cc(C)c(NC(=O)Cn2nc3c4c5c(sc4ncn3c2=O)CCCC5)c(C)c1	-5.83
COc1cccc(-n2ccn3c(SCC(=O)c4c[nH]c5ccc(OC)cc45)nnc3c2=O)c1	-2.96
Cc1ccc(-c2cc3c4nnc(CCC(=O)N5CCN(c6ccccc6F)CC5)n4ccn3n2)cc1C	-5.39
CCCc1nnc2c(=O)n(CC(=O)Nc3cccc(C(C)=O)c3)c3ccccc3n12	-14.35
Cc1nnc2ccc(S(=O)(=O)N(Cc3ccccc3F)c3cc(F)cc(F)c3)cn12	-18.18
COc1ccc(N(Cc2ccccc2F)S(=O)(=O)c2ccc3nnc(C)n3c2)cc1	-7.31
N#Cc1cccc(Cn2nc3ccc(S(=O)(=O)N4CCCCCC4)cn3c2=O)c1	-2.41
Cc1nnc2c(=O)n(CC(=O)Nc3ccc(C(C)C)cc3)c3ccccc3n12	-2.69
C=Cc1ccc(CSc2nnc3c(=O)n(-c4cccc(OC)c4)ccn23)cc1	-3.1
Cc1nnc2ccc(S(=O)(=O)N(Cc3ccccc3F)c3cccc(F)c3)cn12	-8.44
CCCn1c(=O)c2sccc2n2c(CCC(=O)NC(C)C34CC5CC(CC(C5)C3)C4)nnc12 (stereo unspecified)	-7.36
COc1ccc(C(C)NC(=O)CCc2nnc3ccc(-c4ccc(C)c(C)c4)nn23)cc1OC (stereo unspecified)	-3.17
CCCc1nnc2c(=O)n(CC(=O)Nc3ccc(Cl)c(Cl)c3)c3ccccc3n12	0.68
Cc1ccc(-c2cc3c4nnc(CCC(=O)N5CCN(c6ccccn6)CC5)n4ccn3n2)cc1C	-4.11
COc1ccc(NC(=O)Cn2nc3c(N4CCOCC4)nccn3c2=O)cc1Cl	-1.05
CCc1ccc(N(Cc2ccc(Cl)cc2)S(=O)(=O)c2cccn3c(C)nnc23)cc1	-8.46
CCCN(C)c1nccn2c(=O)n(CC(=O)Nc3cccc(Br)c3)nc12	-4.19
